Compound activity as filed in PubChem.
A selection: hits, their analogues and other compounds. The true share with any hit is near 1.5%.
USP1-UAF1 inh – Inhibitors of USP1/UAF1: Primary Screen; Ubiquitin carboxyl-terminal hydrolase 1 (Homo sapiens), O94782; recombinant USP1/UAF1, Ub-Rhodamine cleavage fluorescence; Potency, µM (doses to about 57.1 µM), for inactives: at the highest dose activity change, negative = inhibition, actives largely listed as inhibitors; hit rate 0.23% among 390,000; AID 743255, 2014; note: potency is the fitted concentration of half-maximal effect; nearly all actives have a fitted effect of over 60% in size
Target sequence (O94782 whole entry, looked up): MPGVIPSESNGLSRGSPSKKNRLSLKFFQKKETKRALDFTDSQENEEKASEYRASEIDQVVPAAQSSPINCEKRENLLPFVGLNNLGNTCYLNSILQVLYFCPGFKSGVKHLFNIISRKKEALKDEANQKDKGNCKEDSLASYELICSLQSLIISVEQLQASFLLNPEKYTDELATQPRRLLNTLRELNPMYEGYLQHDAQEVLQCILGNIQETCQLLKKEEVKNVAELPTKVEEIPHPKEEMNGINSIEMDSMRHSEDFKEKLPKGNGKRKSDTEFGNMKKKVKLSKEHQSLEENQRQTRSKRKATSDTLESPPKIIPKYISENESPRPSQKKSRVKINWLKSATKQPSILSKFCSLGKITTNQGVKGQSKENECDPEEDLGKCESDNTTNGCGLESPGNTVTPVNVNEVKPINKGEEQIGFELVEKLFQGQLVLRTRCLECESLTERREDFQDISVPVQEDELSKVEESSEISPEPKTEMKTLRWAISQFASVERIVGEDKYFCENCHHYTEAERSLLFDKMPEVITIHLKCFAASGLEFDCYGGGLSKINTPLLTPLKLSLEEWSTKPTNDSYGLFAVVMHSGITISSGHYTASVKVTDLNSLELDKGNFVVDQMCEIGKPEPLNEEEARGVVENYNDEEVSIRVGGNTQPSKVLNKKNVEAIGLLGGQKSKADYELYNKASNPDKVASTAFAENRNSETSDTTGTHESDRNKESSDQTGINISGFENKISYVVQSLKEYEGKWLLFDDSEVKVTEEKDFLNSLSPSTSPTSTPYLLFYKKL
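1 nM enzyme complex + cpd, 15 min RT; start with Ub-Rho 150nM final; kinetic fluorescence ex 480/em 540, 6 reads q60 s. Buffer 50mM HEPES pH 7.8, 0.5mM EDTA, 0.1 mg/ml BSA, 1mM TCEP, 0.01% Tween-20.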
GALK inh – qHTS Assay for Inhibitors of Human Galactokinase (GALK) | P51570 | Purified GALK, Kinase-Glo residual ATP luminescence | Potency, µM (titrated, usually from 57.5 µM), inactives show at the highest dose activity change, negative = inhibition, actives largely listed as inhibitors | hit rate 0.007% among 270,000 | AID 1868, 2009; note: potency is the fitted concentration of half-maximal effect
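Luminescence from leftover ATP (Ultra-Glo luciferase/luciferin) served as read-out after a 1 h room-temperature reaction of 5 nM GALK with 35 uM ATP and 100 uM galactose.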
TrxR1 substrate – qHTS Assay for Substrates of Mammalian Selenoprotein Thioredoxin Reductase 1 (TrxR1): qHTS; Thioredoxin reductase 1, cytoplasmic (Rattus norvegicus), O89049; purified TrxR1 substrate turnover, NADPH consumption readout; Potency, µM (titrated, usually from 114 µM), for inactives: top-dose activity change, negative = substrate turnover; hit rate 0.01% among 390,000; note: potency is the fitted concentration of half-maximal effect; nearly all actives have a fitted effect of over 50% in size
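Rat TrxR1, dispensed at 90 nM, was prereduced with 400 uM NADPH (final) for 5 min at ~22 deg C, then incubated with compound 15 min before 400 uM selenite. A first-read NADPH fluorescence drop versus no-compound background flagged substrates.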
FBPA coupling cs – qHTS Assay for Inhibitors of Fructose-1,6-bisphosphate Aldolase from Giardia Lamblia: Coupling assay counterscreen; coupling enzyme system counterscreen, AmpLite Red fluorescence; activity change, negative = inhibition, % at 58.2 µM, hits read low; hit rate 0.67% among 290,000; in the data active = activity change below about -30%
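Compounds tested against the coupling enzymes alone at 57.5 uM final; readout was AmpLite Red fluorescence (525/598 nm) after 20 min at RT.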
rTrxR1 inhibitor – qHTS Assay for Inhibitors of Mammalian Selenoprotein Thioredoxin Reductase 1 (TrxR1): qHTS. AID 588453, 2011. Potency, µM (series often up to 114 µM), for the others: at the highest dose activity change, negative = inhibition, hits mostly inhibitors. recombinant rTrxR1, NADPH fluorescence consumption, selenite substrate. hit rate 1% among 390,000. Thioredoxin reductase 1, cytoplasmic (Rattus norvegicus), O89049; note: potency is the fitted concentration of half-maximal effect; nearly all actives have a fitted effect of over 65% in size
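Rat TrxR1 (90 nM in the dispensed reagent) was pre-reduced with 400 uM NADPH for 5 min at room temperature, then incubated with compound for 15 min. After 400 uM selenite was added, NADPH fluorescence (Ex 340/Em 450 nm) was followed for 8 min.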
Active calls of the source: *; ? = inconclusive; . = no result given; ! = not active in a repeat; [ ] = another dose, or the depositor's remark. Unless noted, calls come from the whole dose curve; as a rule, active = well fitted curve in the direction sought with a large enough effect; inconclusive = small, poorly fitted or top-dose-only effect, or another doubt; inactive = no such curve, though single readings can be large; an effect the other way counts as inactive or inconclusive. % is set by controls: 0 for no effect and ±100 for the full control effect.

SMILES | USP1-UAF1 inh | GALK inh | TrxR1 substrate | FBPA coupling cs | rTrxR1 inhibitor
O=C(C[n+]1cccc2cccc(O)c21)c1ccc(Cl)cc1 | . | . | 5% | . | 10%
Cc1ccc2c(CN3CCCCC3)cc(=O)oc2c1C | -12% | 2% | -2% | 4 | 0%
CCCCNC(=O)CSc1nc2ccc(N3CCOCC3)cc2c(=O)n1Cc1ccc(OC)cc1 | -2% | -2% | 46% | -31* | 22%[57.1 µM]
C/C(=N\OC(=O)c1ccc(C)cc1)c1c(C)nc2cc(C)ccn12 | -8% | 0% | 11%[57.1 µM] | 0 | 28µM*
CCCOc1cccc(C(=O)NC(=S)Nc2cccc(C(F)(F)F)c2)c1 | -2% | 1% | 1% | 1 | 4%
CNC(=S)NCCCCc1cnc[nH]1 | . | . | . | 0 | .
CCCCc1cc2c(cn1)=C(OC(=O)c1ccco1)C(C)(OC(=O)CC)C(=O)C=2 (stereo not given) | . | . | . | -6 | .
Cc1cc(C)n2c(Nc3ccccc3)c(-c3ccc(C)o3)nc2n1 | . | . | 1% | . | -25%
O=[N+]([O-])c1ccccc1/C=C/c1ccnc2ccccc12 | . | . | -7% | . | 7%
CCOc1ccc(NC(=O)CSc2nnc3c(n2)[nH]c2ccc(S(=O)(=O)N(C)C)cc23)cc1 | . | . | 3% | . | -3%
O=C1N(Cc2ccccc2)CC2(Br)COCOC12O (stereo not given) | -10% | . | 8%[11.4 µM] | . | 2.2µM*
CCOC(=O)c1ccc(CNc2ncnc3nc[nH]c23)cc1 | . | . | 7%[0.0914 µM] | . | 0%
Cc1cc(OC(C)C(=O)NC(Cc2c[nH]c3ccc(O)cc23)C(=O)O)c2c(C)c(C)c(=O)oc2c1 (stereo not given) | 5% | . | 25% | -11 | 11µM*
CCc1nc2ccc(C(=O)NCCc3ccco3)cc2nc1CC | -2% | -3% | -1%[57.1 µM] | 4 | 6%[57.1 µM]
COc1cc(C2SC[C@H]3C(=O)N(c4ccccc4)C(=O)N23)cc(OC)c1OC (stereo not given in full) | -3% | . | -2% | . | 79µM*
COc1ccc(OCCCn2c(CCNC(=O)C3CCCCC3)nc3ccccc32)cc1 | . | . | -6% | . | 0%
Cc1ccc(NC(=S)Nc2cccc3cnccc23)cc1C | ? | 1% | -5% | -44* | -46%
CCC[C@@H]1CC(C(=O)NC(C2O[C@H](SC)C(OP(=O)(O)O)[C@H](O)[C@H]2O)[C@H](C)Cl)N(C)C1 (stereo not given in full) | . | . | . | 0 | .
C=C1C=C(C(F)F)n2ncc(C(=O)NCCc3ccc(Cl)cc3)c2N1 | . | . | 3% | . | 6%
Cc1cc2nn(-c3ccc(F)cc3)nc2cc1NC(=O)c1ccc(OC(C)C)cc1 | -29% | . | 93% | . | 89µM*
C[C@H]1CN([C@@H](C)CO)C(=O)c2cccc(NC(=O)c3ccncc3)c2O[C@H]1CN(C)C(=O)Nc1ccccc1 | -18% | . | 4% | . | 56µM*
CCNc1ccc(Br)cc(C(=O)/C=C/c2ccccc2Cl)c1=O | 28µM* | . | -4% | . | ?
CCCN(CC(=O)Nc1ccccc1C)C(=O)c1ccc(-c2ccc([N+](=O)[O-])cc2)o1 | -10% | . | -3% | . | 3.5µM*
CC(C)c1ccc(S(=O)(=O)/N=C2\C=C(NS(=O)(=O)c3ccccc3)C(=O)c3ccccc32)cc1 | ? | 0% | -5% | -32* | ?
CC(NC(=O)/C=C/c1ccco1)c1nc2ccccc2n1Cc1cccc(Cl)c1 (stereo not given) | 1% | 1% | -3% | 0 | 14µM*
SMILES | USP1-UAF1 inh | GALK inh | TrxR1 substrate | FBPA coupling cs | rTrxR1 inhibitor
CCOC(=O)c1nc(S(C)(=O)=O)ncc1N1CCOCC1 | -16% | -3% | 3% | 3 | 4%
NC(=NCCc1c[nH]c2ccccc12)NS(=O)(=O)c1ccc2ccccc2c1 | -4% | 1% | -14% | -36* | -13%
O=C(CCC(=O)CCN1CCCCC1)CCN1CCCCC1 | -5% | 5% | 8%[57.1 µM] | 0 | 1.8µM*
O=C(CN(Cc1ccccc1)C(=O)CCl)c1cccc(Br)c1 | -22% | . | -5% | . | 14µM*
N#C/C(=C1\C(=O)Nc2c(Cl)cc(Cl)cc21)c1nnc2n1CCCCC2 | -21% | 0% | 8%[57.1 µM] | -38* | 7%[57.1 µM]
CCN(c1ccccc1)S(=O)(=O)c1ccc(NC(=O)c2nc(S(C)(=O)=O)ncc2Cl)cc1 | -12% | -5% | -3% | . | 0.4µM*
CNC1=C(N(C(C)=O)c2ccc(Br)cc2)C(=O)c2ccccc2C1=O | ? | . | -6%[11.4 µM] | -56* | 0%[11.4 µM]
COc1ccc(C2Nc3ccccc3C(=O)N2c2ccccc2F)cc1COc1ccc(NC(C)=O)cc1 (stereo not given) | . | . | 47% | . | 23%
COc1ccc(C(=O)/C=C/c2cn(CC(O)CN3CCCCCC3)c3ccccc23)cc1OC (stereo not given) | ? | . | -8% | . | 40µM*
O=C(NCc1ccccn1)C1(C(F)(F)F)CC(CCCO)CCCO1 (stereo not given) | . | . | 2% | 2 | 6%
Cc1cccc(S(=O)(=O)Nc2cccc3c2C(=O)c2ccccc2-3)c1 | ? | 0% | 1% | 0 | 1%
CCN(CC)CCCOc1cc2nc(N3CCCN(C)CC3)nc(NC3CCN(C)CC3)c2cc1OC | . | . | 81% | . | -23%
O=C(N/N=C/C=C/c1ccco1)C(O)c1ccccc1 (stereo not given) | -6% | . | -3% | . | 13µM*
Cc1ccc(S(=O)(=O)/N=C/c2c(O)ccc3ccccc23)cc1 | 8% | 0% | -6% | -32* | ?
COc1ccccc1CNc1ncnc2ccc(-c3ccccc3OC)cc12 | . | . | . | 1 | .
CC(C)(C)c1ccc(C(=O)C[n+]2ccccc2Cl)cc1 | . | . | -4% | . | -8%
O=C1C(=Cc2ccco2)CCC1=Cc1ccco1 | ? | . | 4%[57.1 µM] | . | 2.8µM*
COC(=O)CCCC1=CC2=CC(=O)C(C)(OC(=O)c3cccs3)C(=O)C2=CN1CCc1c[nH]c2ccccc12 (stereo not given) | ? | 0% | -11% | -36*! | -24%
N#C/C(=C\c1ccc(N2CCCCC2)o1)C(=O)Nc1cccc(Br)c1 | 28µM* | 0% | 5%[57.1 µM] | 0 | 24%[57.1 µM]
Cc1ccc(SCC(=O)c2c(C)nc3cc(C)ccn23)cc1 | -16% | -3% | -2% | 1 | 18%
CC(=O)N(Cc1cccnc1)c1nc2ccc(F)cc2s1 | -20% | . | 5%[57.1 µM] | . | 19%[57.1 µM]
